Compounds with a hit are over-represented: about 4.4% of the library has one in this group of screens.
TIM10 inh = TIM10 yeast growth inhibition. S. cerevisiae TIM10 strain growth, BacTiter-Glo luminescence, 24 h. inhibition, % at 10 µM. 1.4% of 330,000 active. AID 463195;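 active = inhibition of 40% or more at the single tested concentration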;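 note: wild-type TIM10 isogenic control strain grown at permissive 25 °C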
tim10-1 inh = inhibits growth of tim10-1 mutant yeast. S. cerevisiae tim10-1 ts strain growth, BacTiter-Glo, 24 h. inhibition, % at 20 µM. 2.2% of 330,000 active. AID 463190;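 active = inhibition of at least 40%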;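 note: mutant grown at 25 °C; 0% = DMSO wells with yeast and 100% = wells holding no yeast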
SKKanGAS inh = blocks kanamycin growth of S. pyogenes SKKanGAS strain | AID 1662 | inhibition, % at 7.5 µM | BacTiter-Glo, 6 h | 1.3% of 300,000 active;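 active = mean replicate score, as percent of positive control median, at least 50; inconclusive = mean below 50 but one replicate at or above 50; inactive = mean and every replicate below 50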;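 note: strain carries kanamycin resistance gene driven by streptokinase promoter and grows in 40 µg/ml kanamycin; loss of luminescence reflects streptokinase promoter inhibition or plain growth inhibition; 0% = median of DMSO wells and 100% = positive control at its reference dose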
tim23-1 inh = tim23-1 yeast growth inhibition; inhibition, % at 20 µM; 1.3% of 330,000 active; S. cerevisiae tim23-1 growth, BacTiter-Glo luminescence, 24 h;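 active = growth inhibition of the mutant yeast at or above 50%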;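 note: temperature-sensitive mutant grown at 25 °C; plate controls were DMSO-treated mutant yeast for no effect and medium wells lacking yeast for full effect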
PfHsp90 yeast 2 = inhibits growth of yeast expressing Plasmodium falciparum Hsp90. S. cerevisiae expressing PfHsp90, BacTiter-Glo ATP, 48 h; yeast lacking PDR1 and PDR3 efflux regulators. inhibition, % at 9.4 µM. 0.32% of 310,000 active. AID 504621;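 active = every replicate shows inhibition above about 80%, whatever the replicate mean, limit read from the data; inconclusive = mean inhibition reaches the set limit but some replicate falls short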;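 note: 0% = DMSO neutral controls and 100% = 20 µM radicicol positive controls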
tim23-1 conf = confirmation of tim23-1 mutant yeast growth inhibitors; 83% of 4,400 active; inhibition, % at 20 µM; shares compounds with tim23-1 inh; AID 463218; S. cerevisiae tim23-1 growth, BacTiter-Glo luminescence, 24 h;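 active = inhibition above about 39% in either of two replicate wells at 20 µM, limit read from the data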;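 note: temperature-sensitive tim23-1 mutant grown at 25 °C; 0% = DMSO wells with yeast and 100% = medium wells without yeast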
* = called active by the depositor; u = inconclusive; x = not tested or not shown.

SMILES	TIM10 inh	tim10-1 inh	SKKanGAS inh	tim23-1 inh	PfHsp90 yeast 2	tim23-1 conf
Cc1ccc(/C=C/C(=O)OCC(=O)NCc2cccs2)o1	-0.3	8.8	x	12.4	18.1	x
Cc1ccsc1/C=C/c1ccc2ccccc2n1	3.0	15.8	9.7	14.0	-1.8	x
Cc1ccc(Sc2ccc(S(=O)(=O)Nc3ccc(CC(=O)O)cc3)cc2)cc1C	9.7	18.9	x	17.7	-28.5	x
COc1ccc(/C=C/C(=O)N2CCN(c3ccccn3)CC2)c(OC)c1OC	4.2	7.7	-4.5	29.9	35.7	x
CC(=O)n1cc(N(C(=O)CCl)c2ccccc2)c2ccccc21	22.1	31.9	-3.2	53.7*	10.6	38.3
O=C(N/N=C/c1c(O)n(Cc2ccccc2)c(=O)c2ccccc12)c1cccnc1	7.6	27.0	47.9	7.4	-20.5	x
NC1=NC(c2ccccc2C(F)(F)F)N(c2ccc(F)c(Cl)c2)C(N)=N1 (stereo unspecified)	-13.8	6.5	-7.1	-9.5	7.7	x
O=C(N/C(=C\c1cn(-c2ccccc2)nc1-c1ccccc1)C(=O)N1CCOCC1)c1ccccc1	-16.8	14.8	9.2	-14.8	x	x
N#C/C(N)=C(/C#N)N=Cc1cccc(Cl)c1	0.9	-11.5	-6.3	52.2*	4.0	51.5*
C#CCOCCOCCOCCNc1nc(N2CCN(C(=O)CCCCCCCCCCNC(=O)Cn3cc(C[C@@H](C)O)nn3)CC2)nc(N2CCN(C(=O)CCCCCCCCCCNC(=O)[C@H](CCCCN)n3cc(C[C@@H](C)CC)nn3)CC2)n1	7.5	34.5	x	53.8*	9.0	56.2*
OC1(c2ccccc2F)CCN(Cc2nnnn2Cc2ccc(F)cc2)CC1	9.9	21.5	-11.5	10.2	-0.6	x
Cc1ccc(C(=O)N(C)CCOc2ccccc2)cc1S(=O)(=O)N1CCCCC1	2.6	29.7	x	41.4	-1.1	x
C#CCOCCOCCOCCNc1nc(N2CCN(C(=O)CCCCCCCCCCNC(=O)[C@H]([C@@H](C)CC)n3cc(CCCCN=C(N)N)nn3)CC2)nc(N2CCN(C(=O)CCCCCCCCCCNC(=O)[C@H](CCCCN)n3cc(C[C@@H](C)CC)nn3)CC2)n1	17.6	25.9	x	52.1*	x	44.7*
CC(=O)Nc1ccc(S(=O)(=O)N(Cc2cccnc2)Cc2cc3ccc(C)cc3[nH]c2=O)cc1	13.8	38.1	1.1	51.9*	-1.6	53.0*
Cc1cccc(Nc2nc(N)c([N+](=O)[O-])c(N3CCCC(C)C3)n2)c1 (stereo unspecified)	-46.3	22.7	21.9	50.0*	103.5*	20.2
COc1ccc(S(=O)(=O)N2CCN(C(=O)c3ccc4ccccc4n3)CC2)cc1	35.6	37.6	x	57.8*	-2.7	61.0*
CC(C)(C)CC(=O)Nc1nnc(SCC(=O)N2CCCCC2)s1	6.7	-0.8	-3.6	15.7	-49.0	x
O=c1cc(CSc2ccc(S(=O)(=O)N3CCCCC3)cn2)nc2sccn12	14.6	27.4	4.7	66.2*	-24.1	37.8
CC(C)(CNS(=O)(=O)c1ccc2ccccc2c1)N1CCOCC1	-22.5	-20.0	x	2.9	x	x
Nc1nc(-c2ccc(NC(=O)c3ccco3)cc2)cs1	39.4	35.3	16.1	55.6*	32.7	69.8*
Cc1ccccc1CS(=O)(=O)c1ncc(Cl)c(C(=O)Nc2ccc(F)cc2)n1	5.7	-1.1	-12.3	61.9*	114.4*	-23.2
Cc1cc(=O)oc2cc(Oc3ncccc3[N+](=O)[O-])ccc12	-13.3	-7.5	-1.4	-5.5	-37.9	x
CC1CCN(c2nnc(N3CCC(C)CC3)c3ccccc23)CC1	15.2	13.2	3.6	70.4*	-4.3	57.3*
COc1ccccc1/C=C/C(=O)OCC(=O)c1c(N)n(C)c(=O)n(C)c1=O	-8.1	8.4	6.4	94.8*	10.6	0.0
CCOc1ccc2c(c1)C(c1ccc(C)cc1)=NNC(c1ccc(OC)cc1)=N2	-0.4	-3.9	-3.7	27.7	-13.5	x
SMILES	TIM10 inh	tim10-1 inh	SKKanGAS inh	tim23-1 inh	PfHsp90 yeast 2	tim23-1 conf
COc1ccc(NC(=O)CON=CC(=O)Nc2ccc(C)cc2)c(OC)c1	-2.3	-2.7	x	-2.7	-17.7	x
CCc1c(C)c(C#N)c2nc3ccccc3n2c1NCCOC	6.5	33.9	3.0	32.8	3.9	x
CCOC(=O)CN1N=C(/C=C/c2ccc(C)cc2)CCC1=O	2.3	6.1	-16.7	8.5	-17.0	x
CCCc1c(C)c(C#N)c2nc3ccccc3n2c1NCCCN1CCOCC1	-6.6	21.4	0.1	3.3	x	x
CC(c1ccccc1)N1CC(C(=O)N2CCCC(C(N)=O)C2)CC1=O (stereo unspecified)	-1.4	4.5	x	6.9	-5.8	x
N#Cc1c(NC(=O)c2ccc([N+](=O)[O-])o2)sc2c1CCC2	37.9	36.5	-4.0	57.7*	-32.7	69.0*
Cc1ccc(OCc2cc(C(=O)N3CCC(Oc4cccnc4)CC3)no2)cc1C	29.9	35.7	-14.9	27.7	14.1	x
CN(C)c1ccc(C(=O)NNC(=O)c2ccc(Cl)cc2)cc1	-25.5	-34.4	49.5	-2.8	14.1	x
c1ccc(-c2nnc(-c3ccccn3)nn2)nc1	25.6	22.7	7.5	36.6	-6.9	x
CN(C)CCNC(=O)C(c1ccccc1)c1ccccc1	6.6	4.5	-8.1	-2.0	5.4	x
CN(C(=O)COC(=O)c1cc2ccccc2cc1O)C1CCCCC1	30.4	19.4	x	55.3*	3.5	48.6*
COc1cc(/C=C/[N+](=O)[O-])ccc1OC(=O)c1cc2ccccc2oc1=O	24.8	20.8	0.9	79.6*	106.3*	73.4*
Oc1c(C(Nc2cccc(C(F)(F)F)c2)c2ccncc2)ccc2cccnc12 (stereo unspecified)	18.4	28.9	60.2*	58.6*	103.8*	56.2*
CCCC(NC(=S)NCC1CCCO1)C12CC3CC(CC(C3)C1)C2 (stereo unspecified)	36.8	38.9	u	50.8*	-46.6	50.9*
CCOc1ccc(N=C(C)C2=C(O)c3ccccc3C2=O)cc1	16.8	7.5	20.2	60.4*	16.8	57.7*
S=C(NN=Cc1ccccn1)N(Cc1ccccn1)Cc1ccccn1	x	x	x	x	47.8	x
NC(=O)CN1C(=O)C(O)(CC(=O)/C=C\C=C\c2ccccc2)c2ccccc21 (stereo unspecified)	5.7	-6.4	-16.3	16.4	-25.5	x
CC1CN(C(=O)CCC(=O)NCCCc2ccccc2)c2ccccc2O1 (stereo unspecified)	2.1	13.4	-8.9	19.2	13.0	x
O=C(O)c1cccc(-c2ccc(/C=N/n3cnc4sc5c(c4c3=O)CCCC5)o2)c1	0.2	29.2	7.6	52.3*	x	22.3
CCOCCOC(=O)c1cccc(NC(=O)OCC)c1	12.6	29.7	-3.5	34.7	8.1	x
Cn1c(C=O)c(C#CC(C)(C)O)c2ccccc21	38.4	29.4	x	61.4*	7.2	59.9*
N#Cc1nc(Nc2cc(F)cc(F)c2)c2ncn(CC(F)F)c2n1	21.2	19.7	x	52.4*	16.4	36.1
Cn1c(-c2sc3ccccc3c2Cl)n[nH]c1=S	29.2	27.2	5.4	51.7*	-23.0	43.5*
Cc1cc(C)cc(OCC(=O)N/N=C/c2ccc([N+](=O)[O-])o2)c1	33.2	33.5	-6.0	51.8*	22.3	37.7
CCOc1cc(/C=C2\C(=O)ON=C2C)ccc1OCc1ccccc1	12.2	32.5	26.3	51.0*	10.6	40.9*
Cc1noc(C)c1CSc1nc2ccccc2c(=O)n1-c1ccccc1	13.1	32.2	10.1	52.0*	-37.4	45.1*

Bioassay records from PubChem BioAssay.
